Hits are enriched below; roughly 10% of the tested compounds scored in any of these assays.
HEK293 tox: kills HEK 293 cells | HEK 293 viability, ATP luminescence (CellTiter-Glo), 48-72 h | Potency, µM (series often up to 115 µM), for inactives: top-dose activity change, negative = cytotoxicity, hits mostly inhibitors | 94,000 tested, 6.6% active; further: nearly all actives have a fitted effect of over 60% in size
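Read-out: CellTiter-Glo ATP luminescence. Cells: HEK 293, 250 cells/well. Exposure: 48 or 72 hr, 37 degree Celsius.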
GPT2 inh: GPT2 alanine aminotransferase inhibition; Q8TD30; Recombinant GPT2, coupled pyruvate oxidase/HRP Amplex Red fluorescence; Potency, µM (series often up to 57.7 µM), without a hit: at the highest dose activity change, negative = inhibition, actives largely listed as inhibitors; 100,000 tested, 0.25% active; further: nearly all actives have a fitted effect of over 60% in size
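Fluorescence read-out: pyruvate from GPT2 turnover coupled to pyruvate oxidase, HRP and Amplex Red (0.2mM ThPP, 0.2U/mL PO and HRP, 50uM Amplex final). Substrates 250uM a-KG, 2mM L-alanine; enzyme 10ng/uL; 30 min RT.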
FLuc inh: blocks purified firefly luciferase enzyme activity. Potency, µM (highest dose often 115 µM), usual class: inhibitors. AID 1347043. P08659. 76,000 tested, 2.5% active. purified P. pyralis luciferase, luminescence, biochemical; further: nearly all actives have a fitted effect of over 65% in size
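Biochemical qHTS: compound (6-point titration) added to 10uM D-luciferin plus 10uM ATP in Tris acetate pH 7.5 buffer with Mg, Tween-20 and BSA, then purified enzyme at 10nM; light output imaged.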
hNpr1 antagonist: blocks ANP-stimulated signaling of human Npr1 receptor; HEK293 hNpr1 GloSensor cGMP, ANP-stimulated luminescence; Potency, µM (top dose mostly 46.3 µM), without a hit: at the top dose activity change, negative = inhibition, usual class: inhibitors; 76,000 tested, 1.6% active; AID 1347048; calls by dose curve; further: nearly all actives have a fitted effect of over 60% in size
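Compound pre-incubated 30 min at room temperature on GloSensor-loaded HEK293 cells stably carrying hNpr1 and the pGS-40F cGMP biosensor. Stimulation uses hNppA at 0.1 nM final; luminescence is taken at baseline and 20 min post-agonist.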
NIH3T3 tox: cytotoxic compounds in NIH 3T3 cells; NIH 3T3 viability, CellTiter-Glo ATP luminescence, 48-72 h; Potency, µM (highest dose often 96.7 µM), for inactives: at the highest dose activity change, negative = cytotoxicity, usual class: inhibitors; 94,000 tested, 4.3% active; AID 1345082; further: nearly all actives have a fitted effect of over 55% in size
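Mouse fibroblast NIH 3T3 cells, 400 per well, received compound via pintool and were incubated for 48 or 72 hr prior to CellTiter-Glo ATP luminescence measurement.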
Starred values were filed as active, the others as inactive; i = inactive; ? = inconclusive; / = not tested or not shown; [ ] = remark or other dose. Unless noted, the call rests on the fitted dose curve; in most records, active means well fitted curve in the direction sought with a large enough effect; inconclusive means small, poorly fitted or top-dose-only effect, or another doubt; inactive means no such curve, though single readings can be large; an effect the other way counts as inactive or inconclusive. On the % scale 0 is the no-effect control and ±100 the full control effect; potency means the concentration at half of the fitted maximal effect.

SMILES | HEK293 tox | GPT2 inh | FLuc inh | hNpr1 antagonist | NIH3T3 tox
CC(C)CNC(=O)c1ccc2c(c1)NC(C)(COc1ccc3[nH]ccc3c1)CO2 (centres undefined) | ? | -1%[88.5 µM] | i | -17%[70.6 µM] | 89µM*
CC(=O)N1CCC(CC(=O)NCC(=O)N2CCCCCCNC(=O)CC2c2ccccc2)CC1 (centres undefined) | -24% | -9% | i | 2% | -8%
O=C(Cc1ccc(C(F)(F)F)cc1)NC1CCN(Cc2ccc(-c3ccsc3)cc2)C1 (centres undefined) | 35µM* | -4% | / | / | ?
O=C(Cc1ccc(F)cc1)NCCNC(=O)c1ccc(-c2cncnc2)cc1 | -5% | / | / | / | -14%
COC[C@@H]1CN(C(=O)c2cnccn2)C[C@H]1c1ccccn1 | i | i | / | / | -3%
NCc1ccccc1-c1cc(F)cc(F)c1 | -18%[172 µM] | -11%[88.5 µM] | / | / | -11%[138 µM]
CC1Oc2ccc(NC(=O)COc3ccccc3)cc2CN(Cc2ccccc2Cl)C1=O (centres undefined) | 25µM* | i | i | -5% | ?
COCC1CN(Cc2ccc(C(C)C)cc2)CC12CCNCC2 (centres undefined) | 45µM* | i | i | -10% | ?
COc1ccc(Cc2nc3nccc(-c4ccc5c(c4)OCCCO5)n3n2)cc1 | ? | 2% | i | 0% | ?
COc1ccc(NC(=O)O[C@@H]2CC[C@]3(C)C(CC[C@@H](O)[C@H]3CC(=O)NCc3ccc4c(c3)OCO4)[C@]2(C)CO)cc1 (some centres undefined) | ? | -6% | i | 5% | 45µM*
COC(=O)c1ccc2nc(CO[C@H]3CN(Cc4cccnc4)C[C@H]3F)[nH]c2c1 | -28%[172 µM] | 3%[88.5 µM] | i | 2%[70.6 µM] | -14%[174 µM]
CC1(COCC2CC2)COc2ccc(C(=O)Nc3ccccc3)cc2N1 (centres undefined) | ? | i | 22µM* | -30%[70.6 µM] | ?
COc1ccc(-c2noc(-c3cccn3CC(=O)N3CCOc4ccc(C)cc43)n2)cc1F | ? | i | i | -1% | -27%
COc1ccc(-n2cc(-c3ccnc(NCCC4CCCN4C)n3)cn2)cc1 (centres undefined) | ? | -6% | ? | 0% | ?
Cc1cnc(C(=O)N2CC(Oc3ccc(-c4nc(-c5ccccc5)no4)cc3)C2)cn1 | -23% | i | i | -13% | -21%
COc1ccc(CNC(=O)C2CCN(c3nccc(Nc4ccccc4Cl)n3)CC2)cc1 | 25µM* | -11% | / | / | 35µM*
COc1cccc(CN2CCC(Cc3ncc(C)n3Cc3ccccc3)C2)c1 (centres undefined) | 45µM* | -1% | i | -19% | 35µM*
O=C(c1ccc(Cl)cc1)N1CCN(c2ccnc3ccnn23)CC1 | ? | 2% | / | / | ?
O=C(Nc1ccccc1F)NC1CCN(Cc2cccc(-c3cccs3)c2)CC1 | 25µM* | 3% | / | / | 25µM*
c1cncc(-c2cc3c(cn2)CN(Cc2ccncc2)CCN3)c1 | ? | 1%[88.5 µM] | i | -18%[70.6 µM] | -17%[138 µM]
CC1(c2ccccc2)N(Cc2ccccc2C#N)C(=O)OC12CCN(C(=O)Cc1ccccn1)CC2 (centres undefined) | 2% | -3% | i | -4% | 28µM*
O=C(C1CCCC1)N1CCC(c2noc(CO)n2)C1 (centres undefined) | -18% | 5% | i | 7% | -10%
CCC(CC)NC(=O)[C@H]1CCC[C@H]1NC(=O)c1ccc(OC)cc1 | 2% | -2% | i | -7% | -20%
COc1ccc(CN[C@@H]2C=C[C@@H](c3c(C)nn(-c4ccccc4)c3C)C2)cc1 | 28µM* | -5%[88.5 µM] | ? | -19%[70.6 µM] | 50µM*
N#Cc1ccc(CN2CCCCCNC(=O)[C@@H]3CCC[C@@H]32)cc1 | 79µM* | -23% | i | -9% | ?
SMILES | HEK293 tox | GPT2 inh | FLuc inh | hNpr1 antagonist | NIH3T3 tox
O=C(NC1CCCC1)N1CCC(C(=O)N2CCCC2c2nc3ccncc3[nH]2)CC1 (centres undefined) | i | -13% | / | / | i
Fc1ccc2nc([C@H]3CCN(Cc4ccc(F)c(F)c4)C3)[nH]c2c1 | 56µM* | ? | ? | ? | ?
CC(Oc1ccccc1)C(=O)N1CC(Oc2ccccc2-c2nc(-c3ccccc3)no2)C1 (centres undefined) | 45µM* | 0% | / | / | 35µM*
c1ccc(CCN2CCNc3cc(NCCN4CCOCC4)ncc3C2)cc1 | ? | i | i | 0%[70.6 µM] | ?
O=C(c1ccccc1Cl)N1CCC(n2cc(-c3nc(-c4ccccc4)no3)nn2)CC1 | ? | i | i | ? | -24%
COc1ccc(CC(=O)Nc2ccc3c(c2)CN(CCOc2ccccc2)C(=O)C(C)O3)cc1 (centres undefined) | 45µM* | -8% | i | -17% | ?
COc1ccc(Nc2ccnc(N3CCC(NC(=O)c4ccccc4)CC3)n2)cc1 | 35µM* | i | / | / | ?
O=C1NC(=NC2CCCC2)C2(CCCN(CC3CCCCC3)C2)N1c1cc(F)cc(F)c1 (centres undefined) | 35µM* | ? | / | / | 28µM*
O=C(c1cc2cn(C3CC3)cc2s1)N1CCc2ccccc2C1 | 89µM* | 2% | i | -1% | ?
O=C(NCc1cccc(C(F)(F)F)c1)c1ccc2nnc(C3CCCC3)n2c1 | 45µM* | -4% | / | / | ?
O=C(N1CCC(n2cc(-c3nc(-c4ccccc4)no3)nn2)C1)C1(c2ccccc2)CC1 (centres undefined) | ? | 3% | ? | ? | ?
CC(C)CCN1CCOc2cc(C(=O)NCc3ccccc3)ccc2C1 | ? | -1%[88.5 µM] | i | 4%[70.6 µM] | ?
Cc1ccc(-c2ccccc2CN2CCN(C(=O)c3ccc(Cl)nc3)CC2)cc1Cl | ? | -4% | / | / | 35µM*
COc1ccc2nc([C@H]3CCN(Cc4ccc(C(=O)O)cc4)C3)[nH]c2c1 | -2%[172 µM] | 4%[88.5 µM] | ? | 6%[70.6 µM] | -5%[174 µM]
O=C(c1ccccc1)N1CCN(c2nccc(Nc3ccccc3F)n2)CC1 | ? | -2% | / | / | ?
CNC(=O)c1cc(C2CC2)nc2c1c(C1CCCN1C(=O)c1ccncc1)nn2C (centres undefined) | -2% | / | / | / | -24%
COCC(=O)N[C@H]1C[C@H]2C(=O)NC[C@@H](CCC(=O)NCc3cccnc3)N2C1 | -21%[172 µM] | -9%[88.5 µM] | i | 2%[70.6 µM] | -6%[174 µM]
COc1ccccc1Nc1ccnc(N2CCN(C(=O)Cc3cccc(Cl)c3)CC2)n1 | 45µM* | 3% | / | / | ?
